# In the library only some 4.1% were active in any assay of this set; here they are far more common.
# CHT inh – human CHT choline transport inhibition | 310,000 tested, 0.86% active | B-score at 10 µM | Q9GZV3 | CHT-expressing cells, membrane potential dye, choline response; stronger effect = lower value;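 active means B-score over 3 SD under the library average, and starting fluorescence ratio not unusually high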;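 further: choline stimulus applied at its EC90 after an EC20 pre-addition; B-score computed on integrated fluorescence ratio after choline addition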
# Target sequence (Q9GZV3 whole entry, looked up): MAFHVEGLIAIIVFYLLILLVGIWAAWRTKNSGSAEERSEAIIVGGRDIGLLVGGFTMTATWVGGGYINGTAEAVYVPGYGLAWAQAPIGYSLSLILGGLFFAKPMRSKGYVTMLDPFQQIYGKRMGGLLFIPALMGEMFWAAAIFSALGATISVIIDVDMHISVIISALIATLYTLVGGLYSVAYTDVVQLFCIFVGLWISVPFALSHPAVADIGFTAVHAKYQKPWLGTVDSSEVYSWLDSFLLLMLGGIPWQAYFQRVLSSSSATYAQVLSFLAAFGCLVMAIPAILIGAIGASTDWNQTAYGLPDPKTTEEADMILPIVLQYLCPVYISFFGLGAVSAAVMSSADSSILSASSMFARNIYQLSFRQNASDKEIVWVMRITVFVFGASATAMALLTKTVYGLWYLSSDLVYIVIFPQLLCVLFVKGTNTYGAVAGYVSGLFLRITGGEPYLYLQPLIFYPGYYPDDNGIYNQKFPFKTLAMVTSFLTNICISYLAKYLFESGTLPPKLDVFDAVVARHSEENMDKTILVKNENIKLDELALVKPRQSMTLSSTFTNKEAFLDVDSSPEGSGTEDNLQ
# MEKK3 PB1 HTS – MEKK3-MEK5 PB1 interaction, increase or decrease. Q99759. bead-based flow cytometry, Alexa488-MEK5 binding to MEKK3; actives lie on both sides; 0 = blocked by unlabeled MEK5, 100 = vehicle. binding response (% of control), % at 10 µM. 290,000 tested, 1.4% active. AID 1529;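 active means binding response more than 3 SD above or below the average of its plate-row segment, actives on both sides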;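 further: Alexa488 bead fluorescence after subtracting the streptavidin-only scavenger bead signal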
# SUMO Mot1 rescue – SUMOylation pathway inhibition by Mot1-301 growth rescue | S. cerevisiae Mot1-301 growth rescue, ATP luminescence, 38.5C; percent above DMSO median, 100 means doubled | growth rescue, % at 18.8 µM | 320,000 tested, 1% active;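 active means every valid replicate shows activation above 250% relative to neutral control wells; inactive means the rest, any valid replicate at or below 250%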;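 further: OY570 slx delta 5 strain wells were the positive control but not used for scaling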
# MEKK2wt PB1 HTS – raises or lowers MEK5 binding to wildtype human MEKK2 PB1 domain | bead flow cytometry, Alexa488-MEK5 binding to MEKK2 WT; actives lie on both sides | binding response (% of control), % at 10 µM | 290,000 tested, 1.1% active | AID 1531; in the data active means binding response below about 67% or above about 130%
# MEKK2 mut-MEK5 – signal of MEK5 binding to mutant human MEKK2 PB1 domain; percent response, % at 10 µM; 290,000 tested, 0.35% active; bead flow cytometry, Alexa488-MEK5 binding to MEKK2 mutant; in the data active means percent response above about 24%, passing the limit was not always enough
# CHT PAM – allosterically activates the human high affinity choline transporter. AID 488977. 310,000 tested, 0.49% active. CHT-expressing cells, membrane potential dye, choline EC20; stronger effect = higher value; LV-AA mutant CHT in HEK293 cells. B-score at 10 µM. Q9GZV3;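 active means initial fluorescence not abnormally high and integrated response B-score, plate-corrected, over 3 SD above library mean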
# MEKK2wt confirm – raises or lowers MEK5 binding to wildtype human MEKK2, retest. shares compounds with MEKK3 PB1 HTS. bead flow cytometry, Alexa488-MEK5 binding to MEKK2 WT; actives lie on both sides. binding response (% of control), % at 10 µM. 5,900 tested, 2.4% active. AID 1892; in the data active means binding response below about 16% or above about 210%; inactive means in between
# MEKK2mut-MEK5 – signal of MEK5 binding to mutant human MEKK2, retest | percent response, % at 10 µM | AID 1893 | shares compounds with MEKK3 PB1 HTS | bead flow cytometry, Alexa488-MEK5 binding to MEKK2 mutant | 5,900 tested, 2% active; in the data active means percent response mostly above about 71%, no sharp cut-off; inactive means mostly below about 38%;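 further: higher means compound restores mutant binding toward wildtype level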
# MEKK3-MEK5 inh – MEKK3-MEK5 PB1 inhibition, single concentration confirmation; 5,900 tested, 1.8% active; bead flow cytometry, Alexa488-MEK5 binding to MEKK3; stronger effect = lower value; binding response (% of control), % at 10 µM; shares compounds with MEKK3 PB1 HTS;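 active means binding response below 72% of control, or above a set upper limit, though filed actives all read lower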;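 further: 100% = DMSO only wells and 0% = binding blocked by excess unlabeled MEK5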
# An asterisk follows results filed as active; i = inactive; · = no result shown; [ ] = remark or other dose.
SMILES,CHT inh,MEKK3 PB1 HTS,SUMO Mot1 rescue,MEKK2wt PB1 HTS,MEKK2 mut-MEK5,CHT PAM,MEKK2wt confirm,MEKK2mut-MEK5,MEKK3-MEK5 inh
CCOC(=O)C1(CCCc2ccccc2)CCN(C(=O)CN2C(=O)CSC2=O)CC1,i,103,-21,99,-2,i,·,·,·
Cc1occc1C(=O)N1CCC2(CCCN(Cc3ccc(F)c(F)c3)C2)C1 (centres undefined),i,95,24,99,1,i,·,·,·
CC1(NC(=S)N(CCO)CCO)CCS(=O)(=O)C1 (centres undefined),i,101,9,101,0,i,·,·,·
COc1ccc([N+](=O)[O-])cc1NC(=O)COC(C)=O,i,104,-9,100,-1,i,·,·,·
CCOC(=O)C1CCN(C(=O)CCc2ccc(S(=O)(=O)NC(C)C)cc2)CC1,i,107,-2,109,2,i,·,·,·
COc1cc(C(=S)N2CCOCC2)cc(OC)c1OC(=O)c1cccc(C)c1,i,107,-7,104,25*,i,98,0,105
Cc1ccc(CN2CCSc3ccc(C(=O)NC4CCN(Cc5ccccc5)CC4)cc32)cc1,i,106,-4,206*,46,i,240*,80*,110
COc1ccc(CCNC(=O)CC2SC(=NCCC(C)C)NC2=O)cc1OC (centres undefined),i,150*,-9,107,0,i,102,4,103
CC(C)(C)c1n[nH]c(=S)n(/N=C/c2cccs2)c1=O,i,147*,-8,109,0,i,104,15,104
COc1ccc(NC(=O)NCCCN2CCN(c3cc(C)ccc3C)CC2)cc1,i,115,-9,135*,25*,i,138,25,101
Cc1ccc(-c2nn(-c3cc(N4CCNCC4)ccc3[N+](=O)[O-])c(=O)c3ccccc23)cc1,i,99,-17,145*,15,i,153,30,109
COc1ccccc1C(CNC(=O)c1ccc(NS(=O)(=O)c2ccc(F)c(C)c2)cc1)N1CCCC1 (centres undefined),i,·,38,·,·,i,·,·,·
COc1ccc(/C=C2\N=C(C)OC2=O)cc1OC,i,105,7,101,6,i,·,·,·
Cc1ccc(C(C)C)c(OCC(=O)NNC(=O)Cc2ccc(S(=O)(=O)N3CCOCC3)s2)c1,·,·,-16,·,·,·,·,·,·
O=C(NCCN1CCCCCC1)C1CCN(S(=O)(=O)N2CCOCC2)CC1,i,107,·,131,39*,i,139,27,112
CCOC(=O)c1sc(NC(=S)NC(=O)c2ccco2)nc1C,i,107,-3,101,-1,i,·,·,·
COc1ccc(S(=O)(=O)Nc2c(C(=O)O)[nH]c3ccc(OC)cc23)cc1,i,98,9,100,3,i,·,·,·
COc1ccc(-n2c(=O)c(CCC(=O)N(C)Cc3ccccc3C)nc3ccccc32)cc1,i,96,-1,84,-7,i,·,·,·
O=C(O)c1ccc(S(=O)(=O)c2ccc(Sc3ccc(C(=O)O)c(C(=O)O)c3)cc2)cc1,i,94,-12,98,-1,i,·,·,·
Cc1cc2ccccc2n1CCNC(=O)C(C)Oc1ccccc1 (centres undefined),i,80*[inhibitor],1,64*[inhibitor],-10,i,49,-16,82
Cc1nn(C)cc1CN(C)Cc1ccc(OCC(O)CN2CCCCC2)cc1 (centres undefined),i,98,0,121,17,i,·,·,·
Cc1cc(NC(=O)CSCC(=O)Nc2ccccc2N2CCCCC2)no1,i,·,49,·,·,i,·,·,·
Cn1nnc2ccccc2c1=O,i,141*,2,129,7,i,100,-2,98
Oc1c(Cl)cc(Cl)cc1/C=N/Nc1ncc(Br)cn1,i,138*,207,126,1,i,102,-3,100
Brc1c(C[n+]2ccccc2)nc2ccccn12,i,100,-6,101,4,i,·,·,·
SMILES,CHT inh,MEKK3 PB1 HTS,SUMO Mot1 rescue,MEKK2wt PB1 HTS,MEKK2 mut-MEK5,CHT PAM,MEKK2wt confirm,MEKK2mut-MEK5,MEKK3-MEK5 inh
COc1cc(OC)c(CN2CCc3c([nH]c4ccccc34)C2)cc1Br,i,103,4,122,30*,i,128,15,107
O=C(CSc1nnc(-c2cccnc2)s1)Nc1cccc(C(=O)O)c1,i,158*,-16,111,0,i,98,-4,98
Cc1cccc(NC(=O)C2CCCN2S(=O)(=O)c2ccc3c(c2)n(C)c(=O)c(=O)n3C)c1 (centres undefined),i,66,-6,73,-8,i,·,·,·
O=C(c1ccc(CS(=O)c2cccc(Cl)c2)o1)N1CCN(c2ccccn2)CC1 (centres undefined),i,102,9,102,2,i,·,·,·
COCCNC(=O)/C(C#N)=C/c1c(N2CCN(C)CC2)nc2ccccn2c1=O,i,96,-23,94,-4,i,·,·,·
Cn1c(NNC(=O)c2ccccc2F)cc(=O)n(C)c1=O,i,96,-13,92,-4,i,·,·,·
COc1cc(/C=C2\SC(=S)N(Nc3ncc(C(F)(F)F)cc3Cl)C2=O)ccc1O,i,93,-7,62*[inhibitor],-6,i,76,-12,98
O=C(Nc1nnc(-c2ccccc2Cl)s1)C1CCN(S(=O)(=O)c2ccc(Cl)cc2)CC1,i,140*,-18,100,0,i,101,0,101
CC(CN1CCOCC1)C(=O)O (centres undefined),i,126*,-1,127,11,i,97,-2,101
CCCCCCOC(=O)C(C#N)c1nc2ccccc2nc1N1CCN(CC)CC1 (centres undefined),i,104,·,158*,30,i,145,21,101
COc1ccccc1NC(=O)c1ccc(NC(=O)c2nc3nccc(C)n3n2)cc1,·,·,9,·,·,·,·,·,·
Cc1ccc(-n2c(N)c(S(=O)(=O)c3ccccc3)c3nc4ccccc4nc32)cc1,i,101,-21,95,-5,i,·,·,·
COc1ccc(NC(=O)COC(=O)c2ccc([N+](=O)[O-])o2)cc1Cl,i,131*,-5,123,5,i,106,6,106
CSc1cccc(NC(=O)C2CCN(C(=O)c3ccccc3C)CC2)c1,i,151*,-11,108,1,i,96,-12,96
CSc1nc2nc3c(cc2c(=O)n1-c1ccc(C)cc1)COC(C)(C)C3,i,129*,7,116,29,i,100,-2,104
